Shown are actives, neighbours in structure and some others; about 3.1% of the full set was active somewhere.
MEKK3 PB1 HTS: modulators of MEKK3-MEK5 PB1 binding, primary screen, biochemical, wildtype MEKK3, multiplex bead flow cytometry, Alexa488-MEK5; 290,000 compounds, 1.4% hits; bead-based flow cytometry, Alexa488-MEK5 binding to MEKK3; actives lie on both sides; 0 = blocked by unlabeled MEK5, 100 = vehicle; AID 1529, 2009; binding response (% of control), % at 10 µM; Mitogen-activated protein kinase kinase kinase 3 (Homo sapiens), Q99759;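 active = binding response more than 3 SD above or below the average of its plate-row segment, actives on both sides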;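 note: Alexa488 bead fluorescence after subtracting the streptavidin-only scavenger bead signal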
MEKK2mut PB1 HTS: MEK5 binding signal on mutant MEKK2 PB1, primary screen, biochemical, multiplex bead flow cytometry, Alexa488-MEK5 | AID 1530, 2009 | Alexa488-MEK5 binding to MEKK2 mutant | 290,000 compounds, 0.35% hits | percent response, % at 10 µM; in the data active = percent response above about 24%, passing the limit was not always enough
MEKK2wt PB1 HTS: modulators of MEK5 binding to wildtype MEKK2, primary screen, biochemical, multiplex bead flow cytometry, Alexa488-MEK5; Mitogen-activated protein kinase kinase kinase 2 (Homo sapiens), Q9Y2U5; Alexa488-MEK5 binding to MEKK2 WT; actives lie on both sides; binding response (% of control), % at 10 µM; 290,000 compounds, 1.1% hits; AID 1531, 2009; in the data active = binding response below about 67% or above about 130%
PREPL inh: PREPL enzyme inhibitors, primary screen, biochemical, fluorescence polarization; recombinant PREPL, fluorescence polarization activity-based probe; inhibition, % at 5.96 µM; 320,000 compounds, 0.68% hits; Prolyl endopeptidase-like (Homo sapiens), Q4J6C6; in the data active = inhibition above about 43%;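 note: 0% = enzyme with DMSO and 100% = wells lacking enzyme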
ATG4B inh: ATG4B protease inhibitors, primary screen, biochemical, fluorescence, uHTS. ATG4B cleavage of LC3-PLA2, NBD-HPC fluorescence, 1 h. 340,000 compounds, 0.51% hits. Cysteine protease ATG4B (Homo sapiens), Q9Y4P1. inhibition, % at 8.33 µM; in the data active = inhibition above about 40%
Target sequence (Q9Y4P1 whole entry, looked up): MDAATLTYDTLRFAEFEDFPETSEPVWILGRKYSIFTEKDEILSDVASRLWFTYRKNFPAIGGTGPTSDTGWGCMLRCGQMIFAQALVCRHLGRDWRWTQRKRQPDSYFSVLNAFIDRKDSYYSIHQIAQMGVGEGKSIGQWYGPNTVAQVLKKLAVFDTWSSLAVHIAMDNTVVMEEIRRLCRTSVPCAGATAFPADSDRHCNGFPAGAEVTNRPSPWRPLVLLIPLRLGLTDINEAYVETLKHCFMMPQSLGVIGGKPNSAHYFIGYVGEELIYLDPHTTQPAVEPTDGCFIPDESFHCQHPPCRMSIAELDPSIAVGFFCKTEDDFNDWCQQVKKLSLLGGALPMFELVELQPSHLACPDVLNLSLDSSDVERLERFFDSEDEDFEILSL
UBC13 inh: UBC13 polyubiquitin chain formation inhibitors, primary screen, biochemical, TR-FRET, uHTS. inhibition, % at 20 µM. 330,000 compounds, 0.47% hits. Ubiquitin-conjugating enzyme E2 N (Homo sapiens), P61088; in the data active = inhibition above about 45%, passing the limit was not always enough
Target sequence (P61088 whole entry, looked up): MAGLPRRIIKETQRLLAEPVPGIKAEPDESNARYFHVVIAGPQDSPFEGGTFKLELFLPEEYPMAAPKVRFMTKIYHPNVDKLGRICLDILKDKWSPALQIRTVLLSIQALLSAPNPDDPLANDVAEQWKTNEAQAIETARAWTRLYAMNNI
MEKK2wt confirm: modulators of MEK5 binding to wildtype MEKK2, confirmation, biochemical, single concentration, multiplex bead flow cytometry | shares compounds with MEKK3 PB1 HTS | Alexa488-MEK5 binding to MEKK2 WT; actives lie on both sides | binding response (% of control), % at 10 µM | 5,900 compounds, 2.4% hits | AID 1892, 2009; in the data active = binding response below about 16% or above about 210%; inactive = in between
MEKK2mut-MEK5: mutant MEKK2 PB1-MEK5 binding signal retest – biochemical, single concentration, multiplex bead flow cytometry, confirmation. shares compounds with MEKK3 PB1 HTS. Alexa488-MEK5 binding to MEKK2 mutant. percent response, % at 10 µM. 5,900 compounds, 2% hits. AID 1893, 2009; in the data active = percent response mostly above about 71%, no sharp cut-off; inactive = mostly below about 38%;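 note: higher means compound restores mutant binding toward wildtype level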
MEKK3-MEK5 inh: MEKK3 wild-type PB1 binding to MEK5, inhibitors, confirmation, biochemical, bead multiplex flow cytometry, single concentration, wildtype; 5,900 compounds, 1.8% hits; Alexa488-MEK5 binding to MEKK3; hits give low values; shares compounds with MEKK3 PB1 HTS; binding response (% of control), % at 10 µM;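 active = binding response below 72% of control, or above a set upper limit, though filed actives all read lower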;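 note: 100% = DMSO only wells and 0% = binding blocked by excess unlabeled MEK5; lower values mean stronger disruption of MEK5 binding to MEKK3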
* marks the source's active call; other numbers are inactive results; · = not tested or not shown; [ ] = dose if it differs, or a comment.

SMILES | MEKK3 PB1 HTS | MEKK2mut PB1 HTS | MEKK2wt PB1 HTS | PREPL inh | ATG4B inh | UBC13 inh | MEKK2wt confirm | MEKK2mut-MEK5 | MEKK3-MEK5 inh
CO/N=C/c1ccc(Oc2ccc(C)cc2)nc1 | 111 | 26* | 114 | -1 | 4 | -1 | 98 | -3 | 100
Cc1cc(C)c(C#N)c(N2CCSCC2)n1 | 2.0*[inhibitor] | -31 | 3.0*[inhibitor] | 9 | -5 | 11 | 84 | -14 | 96
CC(=O)c1ccc(NC(=O)CCCN2C(=O)COc3ccc(C)cc32)cc1 | 98 | 1 | 98 | 4 | -4 | 0 | · | · | ·
Cc1ccc2c(Cl)c(C)c(N3CCCCC3)nc2n1 | 131* | 1 | 105 | 4 | 13 | 0 | 106 | 3 | 106
Cc1cc(C)cc(-c2nnc(SCC(=O)NCC3CCCO3)o2)c1 (stereo unspecified) | · | · | · | · | 1 | · | · | · | ·
COc1ccc(C2/C=C\CN(C(=O)C3CCCC3)[C@H](Cc3ccccc3)C(=O)N2Cc2ccc(F)cc2)cc1 (stereo partly specified) | 133* | 1 | 151* | 2 | -1 | -10 | 101 | -6 | 100
CCCCN1CC(=O)N2[C@H](c3ccc(Cl)cc3)[C@@H]3C(=O)N(CC)C(=O)[C@@H]3[C@]2(C)C1=O | 101 | -8 | 96 | -3 | 2 | -7 | · | · | ·
COc1ccc(NC(=O)CSc2ccc3c4c(cccc24)C(=O)c2ccccc2-3)cc1 | 93 | -9 | 56*[inhibitor] | 9 | -3 | -82 | 68 | -18 | 90
C#CCOCCOCCOCCNc1nc(N2CCN(C(=O)C([C@@H](C)CC)n3cc(C(N)CO)nn3)CC2)nc(N2CCN(C(=O)[C@H](CCC(=O)O)n3cc(C(N)Cc4ccc(O)cc4)nn3)CC2)n1 (stereo partly specified) | 82 | 3 | 88 | · | · | -10 | · | · | ·
CCOC(=O)[C@H]1[C@H]2COc3ccccc3[C@@H]2N2C(=O)[C@@H](CO)NC(=O)[C@@]12C | · | · | · | 4 | -8 | -4 | · | · | ·
COc1ccc(-c2cc(C(=O)N/N=C(\C)c3cccnc3)c3ccccc3n2)cc1 | 105 | 2 | 102 | · | 1 | 4 | · | · | ·
CCN1C(=O)CC(N2CCOCC2)C1=O (stereo unspecified) | 107 | 5 | 109 | -4 | -4 | -8 | · | · | ·
COc1cccc(Nc2ncccc2C(=O)Nc2ccccc2)c1 | 129* | 6 | 127 | 30 | -8 | -7 | 105 | 6 | 102
Cc1ccc(Sc2ccc(N)cc2C#N)cc1 | 104 | 1 | 107 | -6 | -3 | 12 | · | · | ·
CCOC(=O)N1CCN(C(=O)c2ccc3c(=O)n(-c4ccc(F)cc4)c(=S)[nH]c3c2)CC1 | 1.0*[inhibitor] | -21 | 0.0*[inhibitor] | 7 | 7 | 9 | 94 | -1 | 87
COc1ccc2cc(CO)c(Cl)nc2c1 | 100 | -3 | 98 | -1 | -9 | 1 | · | · | ·
COc1ccc(Cn2c(SCc3ccc(C)cc3)nc3cc(OC)c(OC)cc3c2=N)cc1Cl | 102 | 71* | 212* | 35 | -2 | 38 | 208* | 80* | 102
CCOC(=O)[C@H](CCc1ccccc1)N[C@@H](C)C(=O)N1[C@H](C(=O)O)C[C@@H]2CCC[C@@H]21 | 104 | 4 | 105 | -7 | 0 | 11 | · | · | ·
COc1ccc(C2CC(O)(c3ccccc3)Oc3cc(OC)cc(OC)c32)cc1 (stereo unspecified) | 96 | 1 | 90 | · | -3 | 9 | · | · | ·
CC(C)=CCC/C(C)=C/CC(C)(C)CNCCN1CCNCC1 | 119 | 21 | 163* | -10 | · | 30 | 111 | 12 | 105
CCC1SC(CC)C(=O)N(CC(=O)Nc2ccc3c(c2)OCO3)C1=O (stereo unspecified) | 133* | 0 | 102 | -7 | -7 | -9 | 109 | 3 | 102
COc1ccc(/C=C(\NC(=O)c2ccccc2)C(=O)N2CCC(C)CC2)cc1 | · | · | · | · | -8 | -1 | · | · | ·
O=C(CCN1C(=O)/C(=C\c2cccs2)SC1=S)Nc1ccc(C(=O)O)cc1 | 101 | 3 | 97 | -16 | -6 | -21 | · | · | ·
CCOC(=O)Nc1ccc2c(c1)N(CCCN(C)C)c1ccccc1CC2 | 106 | 18 | 127 | 25 | 5 | 16 | · | · | ·
CSc1nc(N(C)C)nc(N(C)C#N)n1 | 106 | 14 | 105 | 1 | 0 | -4 | · | · | ·
SMILES | MEKK3 PB1 HTS | MEKK2mut PB1 HTS | MEKK2wt PB1 HTS | PREPL inh | ATG4B inh | UBC13 inh | MEKK2wt confirm | MEKK2mut-MEK5 | MEKK3-MEK5 inh
CCCCN=C1CC(C)(C)CC(=O)/C1=C(/O)CCCN1C(=O)c2ccccc2C1=O | 98 | -6 | 97 | -4 | 5 | -2 | · | · | ·
Cc1ccc2cc3c(=O)n(C)cc(C=O)c3nc2c1 | · | · | · | · | -3 | · | · | · | ·
CCN(CC(=O)Nc1c(F)cccc1F)C(=O)COc1ccc2c(C)cc(=O)oc2c1 | 41*[inhibitor] | -14 | 44*[inhibitor] | 8 | -2 | 0 | 96 | -6 | 100
COC(=O)c1c(C)oc(C)c1S(=O)(=O)N1CCCC1 | 131* | 27 | 130 | 0 | -2 | 0 | 103 | -1 | 100
O=C(CN1C(=O)NC2(CCCCC2)C1=O)NCc1cccs1 | 154* | 1 | 109 | 3 | 0 | 12 | 99 | -1 | 96
Oc1c(Br)cc(C=Nc2ccc3nc(-c4ccccc4)[nH]c3c2)c(O)c1Br | 88 | -26 | 56*[inhibitor] | 43 | 21 | -18 | 78 | -10 | 95
CC(C)S(=O)(=O)c1cnc(-c2ccccn2)nc1N | 99 | -1 | 102 | 1 | -6 | -2 | · | · | ·
Cc1ccc2nc(/C(C#N)=C\c3ccc([N+](=O)[O-])o3)[nH]c2c1 | 70*[inhibitor] | -10 | 77 | 21 | 1 | -85 | 96 | -3 | 98
COC(=O)N1N=C(c2ccccc2)CC1(O)C(F)(F)F (stereo unspecified) | 0.0*[inhibitor] | -39 | -5.0*[inhibitor] | 1 | -5 | 1 | 97 | -4 | 102
CCCCCCN[C@H]1CCC2C3CC=C4C[C@@H](O)CC[C@]4(C)C3CC[C@@]21C (stereo partly specified) | · | · | · | 7 | 1 | 26 | · | · | ·
CN(C)CCC(=O)c1ccc(Cl)cc1 | 110 | 27* | 112 | -19 | 1 | 2 | 99 | -4 | 99
Cc1ccc(C)c(CN2CCC(CNC(=O)Nc3ccc(Br)cc3F)CC2)c1 | 109 | 22 | 140* | · | 2 | 16 | 148 | 18 | 104
